This is one part of the list. A number with no mark means an inactive call.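 The calls were made as follows: active = mean percent activation across triplicates above a set limit taken from the earlier primary procaspase-3 screen; inactive = the rest.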
The compounds below were run against Caspase-3 (Homo sapiens) (UniProt P42574) (assay: procaspase-3 activators, counter-screen for dual procaspase-3/7 activator project, biochemical, absorbance, PC-3 D3A mutant, human (AID 493114;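 also: 0% = DMSO wells and 100% = DMSO wells with 5 µM added PC-3 D3A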)). Details: recombinant PC-3 D3A, Ac-DEVD-pNA absorbance 405 nm; at 8.5 µM; stronger effect = higher value; 100% = enzyme control; aspartates 9, 28, 175 changed to alanine.
Sequence of Caspase-3 (Homo sapiens) (P42574 whole entry D9A/D28A/D175A): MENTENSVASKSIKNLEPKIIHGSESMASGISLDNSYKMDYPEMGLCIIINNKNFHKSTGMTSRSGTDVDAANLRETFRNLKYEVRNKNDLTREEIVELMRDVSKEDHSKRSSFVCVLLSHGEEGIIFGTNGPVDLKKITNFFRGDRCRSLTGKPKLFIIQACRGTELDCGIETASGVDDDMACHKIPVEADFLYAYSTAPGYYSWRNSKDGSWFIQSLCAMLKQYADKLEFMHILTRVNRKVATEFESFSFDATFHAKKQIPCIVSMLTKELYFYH
`COc1ccccc1N=Cc1c(O)c2ccccc2oc1=O` showed an activation of -28.6%.
For `CC1(C)Cc2c(C#N)c(SCc3nc4ccccc4[nH]3)nc(N3CCOCC3)c2CO1`, the activation was -28.2%.
In the case of `Nc1cccc2c1C(=O)N(Cc1nnc(-c3ccccc3Br)o1)C2=O`, the activation is reported as -28.5%.
`CNS(=O)(=O)c1cccc(C(=O)NC2CCCc3ccccc32)c1` (stereo not given) was tested, and the activation was 2.51%.
Compound `COc1ccc(/C=N/Nc2nc3ccccc3c(=O)[nH]2)cc1` has an activation of 0.42%.
`COc1ccc(Nc2ncnc3sc(-c4ccccc4)cc23)c(OC)c1` gave an activation of -22.7%.
With `CC(=O)Oc1ccc2c(C)c(CC(C)O)c(=O)oc2c1` (stereo not given) the activation was -29.8%.
For `COc1ccc(-c2onc3ccc(C(C)=O)cc23)cc1`, the activation was -28%.
Compound `O=C1OCCN1C(=O)[C@H]1[C@H](c2ccc(F)cc2)C(c2ccccc2)=NN1c1ccc(Br)cc1` has an activation of -28.8%.
With `CCOC(=O)C1(CCOC)CCN(Cc2cc3ccccc3s2)CC1` the activation was 2.49%.
`COc1ccc2sc(-c3ccc(S(C)(=O)=O)cc3)c(C#Cc3cncn3C)c2c1` gave an activation of -29.9%.
Compound `CCN(CC)c1ccc2oc(=O)c(C)nc2c1` has an activation of -12.2%.
`COc1ccc(Nc2ncc(C(=O)N3CCN(c4ccccc4OC)CC3)c3ccccc23)cc1` showed an activation of 0.74%.
`CCCCOC(=O)Cn1c(=O)n(CC(=O)OCCCC)c2cc(C)ccc21` was tested, and the activation was 2.96%.
Work on `Fc1ccc(N2N=C(c3cccs3)CC2c2ccco2)c(F)c1` (stereo not given) yielded an activation of -29.1%.

From PubChem BioAssay AID493114 (The Scripps Research Institute Molecular Screening Center, 2011)
